Sampled rows, rich in hits. Any-hit rate of the full collection: about 0.93%.
MEP2 TOR yeast – modulators of TOR pathway MEP2-GFP in S. cerevisiae. S. cerevisiae MEP2-GFP strain, flow cytometry GFP, 3 h; 100% = DMSO control level. GFP response vs DMSO, % at 10 µM. hit rate 0.51% among 330,000;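 active = GFP response versus DMSO above a set limit, roughly screen mean plus 3 SD, cut at about 180% in these data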;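 also: median GFP fluorescence of the barcode-gated MEP2-GFP cells per well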
AGP1 TOR yeast – yeast TOR pathway AGP1-GFP modulation. hit rate 0.02% among 320,000. S. cerevisiae AGP1-GFP multiplex flow cytometry, 3 h; GFP as percent of DMSO wells. GFP response vs DMSO, % at 10 µM;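 active = GFP response relative to DMSO above a set limit, near screen average plus 3 SD, cut at about 150% in these data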;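 also: median GFP channel fluorescence of the gated AGP1 strain per well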
CIT2 TOR yeast – alters CIT2-GFP fluorescence in TOR pathway yeast screen | hit rate 0.065% among 320,000 | GFP response vs DMSO, % at 10 µM | S. cerevisiae CIT2-GFP strain, flow cytometry, 3 h; 100 means same as DMSO wells;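 active = GFP response relative to DMSO above a set limit, near the screen mean plus 3 SD, cut at about 150% in these data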;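 also: ratio of well median GFP fluorescence to mean of DMSO wells on the plate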
LAP4-GFP MLPCN – modulators of TOR pathway LAP4-GFP in S. cerevisiae. hit rate 0.34% among 320,000. GFP response vs DMSO, % at 10 µM. S. cerevisiae LAP4-GFP multiplex, flow cytometry GFP, 3 h; median GFP as percent of DMSO wells;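 active = GFP response vs DMSO above a set limit, about the screen mean plus 3 SD, cut at about 150% in these data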
RPL19A-GFP yeast – yeast TOR pathway RPL19A-GFP modulation. AID 2025. percent response vs DMSO, % at 10 µM. S. cerevisiae RPL19A-GFP strain, flow cytometry, 3 h; active compounds read low. hit rate 0.3% among 330,000;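 active = percent response vs DMSO below 50%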;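 also: median channel GFP fluorescence of the barcoded RPL19A-GFP strain; lower means less RPL19A-GFP as with rapamycin TOR inhibition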
LAP4-GFP pick2 – reconfirmed LAP4-GFP TOR pathway modulator in yeast. GFP response vs DMSO, % at 10 µM. hit rate 20% among 590. shares compounds with LAP4-GFP MLPCN. S. cerevisiae LAP4-GFP strain, flow cytometry GFP, 3 h;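 active = GFP signal as percent of the solvent control above about 150%, meaning raised reporter expression, limit read from the data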
MEP2 cherry2 – second confirmation of modulators of TOR reporter MEP2-GFP in yeast. GFP response vs DMSO, % at 10 µM. shares compounds with LAP4-GFP MLPCN. AID 2622. hit rate 10% among 590. S. cerevisiae MEP2-GFP strain, flow cytometry GFP, 3 h;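 active = GFP signal above 150% of the solvent control wells, that is a rise of more than half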;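 also: median channel GFP fluorescence of all gated yeast cells per well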
RPL19A GFP CP2 – yeast RPL19A-GFP TOR reporter modulation, second cherry pick; shares compounds with LAP4-GFP MLPCN; S. cerevisiae RPL19A-GFP strain, flow cytometry GFP, 3 h; active compounds read low; 100% means same as DMSO wells; GFP response vs DMSO, % at 10 µM; hit rate 3% among 590; AID 2623;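 active = under 65% GFP response relative to DMSO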;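 also: median GFP channel fluorescence per well over the all cells gate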
CIT2 GFP CP2 – reconfirmed modulator of CIT2-GFP TOR reporter in yeast. shares compounds with LAP4-GFP MLPCN. S. cerevisiae CIT2-GFP strain, flow cytometry GFP, 3 h; DMSO control wells read 100%. GFP response vs DMSO, % at 10 µM. hit rate 8% among 590. AID 2624;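 active = GFP response vs DMSO above about 150%, limit read from the data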;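 also: median green fluorescence per well over all gated yeast cells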
AGP1-GFP pick2 – reconfirmed modulator of AGP1-GFP TOR reporter in yeast; percent response vs DMSO, % at 10 µM; shares compounds with LAP4-GFP MLPCN; S. cerevisiae AGP1-GFP strain, flow cytometry GFP, 3 h; 590 tested, under 10 active;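 active = over 150 percent of DMSO response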;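 also: median GFP channel fluorescence over all cells without mother daughter split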
s288c autofluor – counter-screen for compound autofluorescence in yeast s288c cells; fluorescence change (kMESF span) at 33 µM; 610 tested, under 10 active; shares compounds with LAP4-GFP MLPCN; S. cerevisiae s288c, 520 nm autofluorescence, flow cytometry, 3 h; active compounds read high; zero means same as solvent-only cells;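 active = fluorescence span over the dose series, or activity score, above about 33, limit read from the data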
Yeast autofl DR – TOR screen hit shows autofluorescence in yeast s288c. shares compounds with LAP4-GFP MLPCN. S. cerevisiae s288c parental, compound autofluorescence, flow cytometry, 3 h. fluorescence change (span) at 33 µM. 110 tested, under 10 active;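 active = fluorescence change span, or the activity score built from it, above 25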
TORC1 bypass gr – wildtype yeast growth loss with TORC1 bypass cells unaffected; shares compounds with LAP4-GFP MLPCN; 120 tested, under 10 active; growth rating (0-3) at 30 µM; AID 504456; S. cerevisiae BY4741 spot growth rating, 48-72 h; active compounds read low;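 active = growth rating at most 1 for wild type yeast while the TORC1 bypass strain still grows fully, rated 3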
Of the large screens only hits and unclear results are named; the others gave an inactive call (follow-up assays come after a bar, where shown); [ ] = remark or other dose.

COc1cc(CNC(=O)CCCCCCC(C)C)ccc1O	LAP4-GFP MLPCN 158 | LAP4-GFP pick2 160 | MEP2 cherry2 211 | RPL19A GFP CP2 inactive | CIT2 GFP CP2 188 | AGP1-GFP pick2 inactive | s288c autofluor inactive
COc1ccc(-c2cc(C(=O)Nc3cccnc3Cl)no2)cc1OC	MEP2 TOR yeast inconclusive, AGP1 TOR yeast inconclusive, CIT2 TOR yeast inconclusive, RPL19A-GFP yeast 24.2[may fluoresce violet]
COc1cc(C(=O)NC(=S)Nc2nc(-c3ccc(F)cc3)cs2)cc(OC)c1OC	CIT2 TOR yeast 164.1[may fluoresce green]
Oc1ccc2ccccc2c1/C=N/Nc1nnc(-c2ncc[nH]2)c2ccccc12	MEP2 TOR yeast 194, LAP4-GFP MLPCN 277 | s288c autofluor 40
Nc1cc(Nc2cccc(F)c2)nc(NCc2ccccc2)n1	none (no result: MEP2 TOR yeast, AGP1 TOR yeast, CIT2 TOR yeast, LAP4-GFP MLPCN, RPL19A-GFP yeast) | Yeast autofl DR inactive | TORC1 bypass gr inactive
COC(=O)Cn1cc(/C=C/c2cc[n+](C)cc2)c2ccccc21	none
O=C(Nc1nnc(-c2ccccc2)o1)c1cc(Cl)sc1Cl	none
Cc1cc(Nc2cc(Nc3ccccc3)nc(NCc3ccccc3)n2)n[nH]1	none (no result: MEP2 TOR yeast, AGP1 TOR yeast, CIT2 TOR yeast, LAP4-GFP MLPCN, RPL19A-GFP yeast) | TORC1 bypass gr inactive
Cc1cc(=O)oc2cc(NC(=O)CCOc3ccccc3)ccc12	MEP2 TOR yeast 254.6[may fluoresce violet], AGP1 TOR yeast inconclusive, CIT2 TOR yeast inconclusive, RPL19A-GFP yeast 38.3[may fluoresce violet]
COc1ccc(OC)c(NC(=O)COC(=O)CCCN=C2NS(=O)(=O)c3ccccc32)c1	LAP4-GFP MLPCN 163 | LAP4-GFP pick2 inactive | MEP2 cherry2 inactive | RPL19A GFP CP2 inactive | CIT2 GFP CP2 inactive | AGP1-GFP pick2 inactive
CCN1C(=O)/C(=C\C(=O)c2cccs2)c2cc(Br)ccc21	LAP4-GFP MLPCN 196 | s288c autofluor inactive
CCN(CC(=O)Nc1cc(Cl)ccc1C)C(=O)COc1cccc2c1OC(C)(C)C2	none
COc1ccc(NC(=O)CN(C)C(=O)CNC(=O)c2ccc(C)s2)cc1	none
COCCNc1nc(N)c([N+](=O)[O-])c(Nc2cccc(F)c2)n1	none (no result: MEP2 TOR yeast, AGP1 TOR yeast, CIT2 TOR yeast, LAP4-GFP MLPCN, RPL19A-GFP yeast) | Yeast autofl DR inactive | TORC1 bypass gr inactive
Cc1[nH][nH]c(=O)c1C(c1ccc(-c2ccc(F)cc2)o1)c1c(C)[nH][nH]c1=O	none
CCC(C)Nc1nc(N)c([N+](=O)[O-])c(Nc2cccc(F)c2)n1 (centres undefined)	none (no result: MEP2 TOR yeast, AGP1 TOR yeast, CIT2 TOR yeast, LAP4-GFP MLPCN, RPL19A-GFP yeast) | Yeast autofl DR inactive | TORC1 bypass gr inactive
CC(C)OC(=O)CSc1nc2ncc(Cl)cc2[nH]1	none
Nc1nc(NCCc2ccccc2)nc(Nc2cccc(F)c2)c1[N+](=O)[O-]	none (no result: MEP2 TOR yeast, AGP1 TOR yeast, CIT2 TOR yeast, LAP4-GFP MLPCN, RPL19A-GFP yeast) | Yeast autofl DR inactive | TORC1 bypass gr inactive
CCOC(=O)CC(=O)Nc1ccc(C)cc1	none | LAP4-GFP pick2 inactive | MEP2 cherry2 inactive | RPL19A GFP CP2 inactive | CIT2 GFP CP2 inactive | AGP1-GFP pick2 inactive
CCC(Cc1ccccc1)NS(=O)(=O)c1ccc2c(c1)NC(=O)CO2 (centres undefined)	none
Cc1nc(Nc2ccc(F)cc2)nc(Nc2ccc(F)cc2)c1[N+](=O)[O-]	none
COc1ccc(C(=O)COc2ccc(C)cc2NC(C)=O)cc1	none
Nc1nc(NCc2ccco2)nc(Nc2ccccc2)c1[N+](=O)[O-]	none
Cc1ccc(C(c2cc(Cl)c3cccnc3c2O)N2CCN(C)CC2)cc1 (centres undefined)	LAP4-GFP MLPCN 227 | s288c autofluor inactive | Yeast autofl DR inactive | TORC1 bypass gr inactive
CC(=O)Oc1ccc(N2C(=O)C3C4C=CC(CO)(O4)C3C2=O)cc1 (centres undefined)	none (no result: RPL19A-GFP yeast) | s288c autofluor inactive
O=C(CCNC(=O)c1ccc(Br)cc1)NNC(=O)C1COc2ccccc2O1 (centres undefined)	none
CC(=O)NC(c1cc(Cl)c2cccnc2c1O)C(C)C (centres undefined)	none
CCN1/C(=C\C(=S)Nc2ccccc2)Sc2ccccc21	none
Cc1ccc(CNc2nc(N)c([N+](=O)[O-])c(Nc3cccc(F)c3)n2)cc1	none
COc1ccc(C2=CC3=C(Br)C(=O)C(C)(O)C(=O)C3=CO2)cc1 (centres undefined)	RPL19A-GFP yeast 41.5 | LAP4-GFP pick2 inactive | MEP2 cherry2 150.2 | RPL19A GFP CP2 33.8 | CIT2 GFP CP2 159.9 | AGP1-GFP pick2 inactive | s288c autofluor inactive
O=C1c2ccccc2C(=O)C1c1ccccn1	none
COc1cc(OC)c(/C=C2\C(=O)Nc3ccccc32)c(OC)c1	none
CC(=O)Nc1ccc(NC(=O)Cc2sc(C)nc2-c2ccc(C)cc2)cc1	none
O=C(NCCCl)Nc1ccccc1OCCOc1ccccc1NC(=O)NCCCl	none
COC(=O)c1nc(-c2ccccc2)n[nH]1	none
COc1ccc(CC(=O)N2CCN(c3ccccc3)CC2)cc1	none
COc1cc(Oc2ccccc2)nc(N)n1	none

Source: PubChem (NMMLSC)
